Measured values taken from PubChem BioAssay AID1259343 (VanderVen Lab, College of Veterinary Medicine, Cornell …, 2017).
The whole screen tested about 6,200 compounds, of which about 2,900 (47%) were called active. Rule as the data show it: active = inhibition above about 50%; inactive = the rest. So high a share suggests a set chosen from earlier hits. The list shows a part of the results.

experiment: Mycobacterium tuberculosis growth inhibition, primary screen (AID 1259343); details: inhibition: at 10 µM, active compounds read high; outcome: 10 uM

SMILES	inhibition
CCc1csc(NC(=O)C2=NOC(c3ccccc3)C2)n1 (centres undefined)	64% (active)
O=C(C=Cc1ccco1)NCc1ccc(F)cc1	72.3% (active)
Nc1ccn2ncc([P+](c3ccccc3)(c3ccccc3)c3ccccc3)c2n1	24% (inactive)
CC(=O)Oc1ccc(CN2C(=O)C(CCc3ccccc3)ON=C2c2cnccn2)cc1 (centres undefined)	41.4% (inactive)
COc1ccc2c(c1OC)C(=O)OC2Nc1ccc(I)cc1 (centres undefined)	72.8% (active)
Fc1ccc(C2CCCN2Cc2nc(-c3ccc4c(c3)OCO4)no2)cc1 (centres undefined)	62.2% (active)
COC(=O)C1=C(C(=O)OC)SC(=CC(=S)c2ccc(OC)cc2)S1	82.8% (active)
C=Cc1ccc(CSc2nncn3c2cc2occc23)cc1	31.6% (inactive)
CCc1cc2c(=O)n(CCC(C)C)c(=S)[nH]c2s1	-39.7% (inactive)
Oc1ccccc1OCc1nc2ccccc2s1	54.7% (active)
Cc1ccc(Cn2ncc3c(N4CCN(CCOc5ccc(C)cc5)CC4)ncnc32)cc1	24.2% (inactive)
Cc1nnc(N2C(=N)S/C(=C\c3c(-c4ccccc4)n(C)c4ccccc34)C2=O)s1	23.3% (inactive)
Cc1nc(N)sc1N=Nc1cc(C(F)(F)F)ccc1Cl	18.3% (inactive)
CCc1ccc(CN(C)C(=O)c2cc(COc3cncc(Cl)c3)on2)cc1	inactive
CCc1cc(=O)[nH]c(-n2nc(C)cc2NC(=O)Cc2cccs2)n1	101% (active)
Cc1ccc(O)c(S(=O)(=O)N2CCCc3cc(F)c(F)cc32)c1	3.27% (inactive)
Cc1ccc(NC(=O)N(C)Cc2cccc(F)c2)c(Cl)c1	9.23% (inactive)
CN1CCc2c(sc(NC(=O)c3ccc(F)cc3)c2-c2nc3ccccc3s2)C1	31.8% (inactive)
O=c1c(Oc2ccccc2)coc2cc(O)ccc12	88.5% (active)
Cc1cc(S(=O)(=O)Nc2ccc(F)c(Cl)c2)c(C)s1	30.5% (inactive)
Cc1ccc(/C=C/S(=O)(=O)N2CC(C(N)=O)c3ccccc32)cc1 (centres undefined)	-0.07% (inactive)
COC(=O)c1cc(-c2cc3ccccc3o2)on1	99.1% (active)
Clc1cccc(CSc2nnc(-c3ccc4c(c3)OCO4)o2)c1	41.6% (inactive)
CCCCSc1nnc2c(n1)OC=Nc1ccc(Br)cc1-2	82.3% (active)
COc1ccc2c(c1)CCC1C2CC[C@@]2(C)C1CC[C@@H]2O (some centres undefined)	46% (inactive)
O=C(C=Cc1ccco1)NC1CCCC1	25.8% (inactive)

SMILES	inhibition
COc1ccc(CSc2nnc(SCC(=O)N3CCCCCC3)s2)cc1	26.9% (inactive)
N#Cc1ccc(NCc2cc(Br)ccc2F)cc1	88.5% (active)
ON=Cc1cccc(OCc2ccccc2)c1	-7.21% (inactive)
CCc1cc(=O)[nH]c(-n2nc(C)cc2NC(=O)C2CC(=O)N(c3ccc(C)c(C)c3)C2)n1 (centres undefined)	101% (active)
N#Cc1ccc(-c2ccc(O)cc2)cc1	96.9% (active)
CN(C)C=Nc1nc(-c2ccccc2)c(-c2ccccc2)s1	15.9% (inactive)
COc1ccc(-c2nnc(C(C)Nc3cccc4c3CCCC4)o2)cc1 (centres undefined)	67.9% (active)
C#CCCCCCCCCCCCC(O)CC(O)COC(C)=O (centres undefined)	93.3% (active)
Cc1cnc(C)c(Nc2nc(C(N)Cc3ccc(Cl)cc3)cs2)n1 (centres undefined)	78.6% (active)
N#CCc1cc(-c2ccc(Cl)cc2)on1	72.6% (active)
C=C(C)CNC(=S)NN=CC1=CCC2CC1C2(C)C (centres undefined)	23% (inactive)
CC(C)Oc1ccc(NC(=O)C2CCOCC2)cc1Cl	95.4% (active)
CCOC(=O)Cc1csc(NC(=S)NC(=O)c2cccs2)n1	88% (active)
Cn1nnc2c(Nc3ccc(Oc4ccccc4)cc3)ncnc21	53.9% (active)
C=CCOc1ccc(C=C2N=C(c3ccccc3I)OC2=O)cc1OC	-4.12% (inactive)
CCOc1ccc(Oc2ccc(NC(C)=O)cc2)cc1	-0.29% (inactive)
Cc1ccc(F)cc1NC(=O)N1CCN(CCCOC(c2ccc(Cl)cc2)c2ccc(Cl)cc2)CC1	6.69% (inactive)
CC1=NOC(C(=O)Nc2ccccc2OCCCc2ccccc2)C1 (centres undefined)	55.6% (active)
c1ccc(-c2nc(SC(c3ccccc3)c3ccccc3)n[nH]2)cc1	22.5% (inactive)
O=C1CCCC2=C1C(c1ccncc1)NC(=O)N2Cc1ccccc1 (centres undefined)	85.2% (active)
COc1ccc(-c2cc(C(=O)NC3CC3)c(C)n2-c2cccc(OC)c2)cc1	-5.91% (inactive)
CN(C)c1ccc(C=NNc2ccc(F)cc2F)cc1	14.3% (inactive)
Cc1sc2nc[nH]c(=S)c2c1-c1ccccc1	87.7% (active)
O=C(Nc1cccc(-c2cccc(F)c2)c1)C1CCN(Cc2cccc3cnccc23)CC1	75.2% (active)
Nc1nc(Cl)nc2c1ncn2[C@@H]1O[C@H](CO)[C@@H](O)[C@H]1O	80.5% (active)
Oc1cccc(-c2cc(C3CCN(Cc4ccc5nonc5c4)C3)ccn2)c1 (centres undefined)	14.6% (inactive)

SMILES	inhibition
CN(Cc1nc2ccccc2s1)C(=O)CCc1nnc(CCc2c[nH]c3ccccc23)o1	22.7% (inactive)
O=c1c(O)c(-c2ccc(O)c(O)c2)oc2cc(O)cc(O)c12	36.4% (inactive)
CNC(=O)NC(=O)C(C)Sc1nnc(SCC(C)C)s1 (centres undefined)	89.7% (active)
CCCc1cc(=O)[nH]c(-n2nc(C)cc2NC(=O)c2cccc(F)c2)n1	100% (active)
c1ccc(-c2nc3c(ccc4ccccc43)[nH]2)nc1	96.1% (active)
CC(C)C(=O)Nc1ccc(Sc2nncs2)cc1	89.1% (active)
Cc1ccc(CSc2nc(CC(=O)NC3CCCCC3)cs2)cc1	81.7% (active)
Cc1cccc(OCCNC(=O)c2c(NC(=O)C3CC3)sc(C)c2C)c1	20.2% (inactive)
CC(C)COC(=O)Nc1ccc2nc(N3CCOCC3)sc2c1	27.4% (inactive)
CCc1ccccc1Oc1nc(NC(C)C)nc2ccsc12	31.8% (inactive)
CCN1CC(CN(C)C(=O)Nc2nc3ccccc3s2)Oc2ccccc21 (centres undefined)	12.4% (inactive)
Cc1cccc(-c2nc3c(NCc4ccccc4)nccc3[nH]2)c1	68.2% (active)
NC(=O)Cc1csc(Nc2ccc(OC(F)(F)F)cc2)n1	73.5% (active)
Fc1cccc(CN2CCN(Cc3ccc(-c4ccccc4)nc3)CC2)c1	27.7% (inactive)
CN=c1scc(-c2ccccc2)n1N=Cc1cccc(C(F)(F)F)c1	1.23% (inactive)
O=C(Nc1ccc(Oc2cccnc2)cc1)C1CCN(Cc2nccs2)CC1	88.5% (active)
CCCN(CC(=O)N(Cc1ccccc1)Cc1sccc1C)C(=O)Nc1ccc(C(=O)OCC)cc1	89.4% (active)
Cc1ccc(F)c(OCc2nc(Cc3ccccc3F)no2)c1F	81.3% (active)
Cc1ccc(CSc2nc(CC(=O)O)cs2)cc1	31.9% (inactive)
O=C(Cc1cc(-c2ccc(F)cc2F)on1)NCCCc1ccccc1	54% (active)
c1ccc(-n2nnc3c(SCc4cccnc4)ncnc32)cc1	61.4% (active)
O=C(CCC1CCCCC1)Nc1ccc(-n2cccn2)cc1	37.5% (inactive)
O=C(c1cnc2cc3c(cc2c1)OC1(CCCC1)O3)c1ccccc1O	-7.11% (inactive)
Cc1nc(-c2ccc(NC(=O)C3CCOCC3)cc2)co1	88.5% (active)
O=C(CC1C=CCC1)Nc1nc2c(Cl)c(Cl)ccc2s1 (centres undefined)	48.5% (inactive)
C(=Nc1ccc(C23CC4CC(CC(C4)C2)C3)cc1)c1cccnc1	7.01% (inactive)

SMILES	inhibition
Cc1ccc(-c2cnc(C(O)c3cc(C)cc(C)c3)[nH]2)cc1 (centres undefined)	61.7% (active)
Cc1ccccc1-c1cnc(C(O)c2ccc(C(C)(C)C)cc2)[nH]1 (centres undefined)	49.1% (inactive)
O=C(CC[N+](=O)[O-])OC[C@H]1O[C@@H](O)[C@H](OC(=O)CC[N+](=O)[O-])[C@@H](OC(=O)CC[N+](=O)[O-])[C@@H]1OC(=O)CC[N+](=O)[O-]	82.8% (active)
NC(=O)C1CCN(CC(=O)Nc2oc3ccccc3c(=O)c2-c2ccccc2)CC1	12.8% (inactive)
CC(=O)/C(=N/Nc1ccccc1[N+](=O)[O-])Oc1ccc(Br)cc1	-28.4% (inactive)
O=[N+]([O-])c1ccc(C2SCCS2)cc1	-11.2% (inactive)
CN(Cc1nc(-c2cccs2)no1)CC1Cc2ccccc2O1 (centres undefined)	inactive
O=C(OCC(=O)N(C1CCCCC1)C1CCCCC1)c1ccc([N+](=O)[O-])o1	-1.53% (inactive)
O=S1(=O)N(CCN2CC=C(c3c[nH]c4cc(F)ccc34)CC2)c2cccc3c2N1CCC3	12.6% (inactive)
Cc1ccc(OCc2cc(C(=O)NC(C)c3nc(-c4ccccc4)no3)no2)cc1C (centres undefined)	23% (inactive)
Cc1cc(C(=O)N2CC=C(c3ccc(O)cc3)CC2)c(C)o1	15.5% (inactive)
CC(C)c1ccc(C2N=C(N)Nc3nc4ccccc4n32)cc1 (centres undefined)	13.8% (inactive)
OC(CN1CCCC1)Cn1c2ccc(Cl)cc2c2cc(Cl)ccc21 (centres undefined)	-9.02% (inactive)
CCCCNC(=O)NCC12CC3CC(CC(C3)C1)C2	74.1% (active)
CCc1nnc(N/N=C\c2cc(Cl)c(OCc3ccccc3F)c(OC)c2)n1N	51.4% (active)
Oc1ccc(C2=CCN(c3nnc(Br)s3)CC2)cc1	95.1% (active)
COc1cccc(-c2ccc(NC(=O)C3CCCN(Cc4nccs4)C3)cc2)c1 (centres undefined)	48.2% (inactive)
CC(NCc1ccco1)c1nnc(-c2ccc(F)cc2)o1 (centres undefined)	25.6% (inactive)
COc1cccc(Nc2ccc3c(-c4ccccc4)noc3n2)c1OC	70.1% (active)
O=c1[nH]nc(-c2ccccc2O)n1-c1ccc(Br)cc1	-5.57% (inactive)
O=C(Nc1cccc(-c2cccc(Cl)c2)c1)C1CCN(C(=O)c2ccccc2)CC1	85.9% (active)
CCCCCCOc1ccc(C=C2SC(=O)NC2=O)cc1	84.7% (active)
Cc1ccc(-c2c(N)n[nH]c2C(F)(F)F)cc1	32% (inactive)
Cc1noc(C)c1CN1CCN2C(C(=O)Nc3ccc(-n4cccc4)cc3)=COC2=NC1=O	90.5% (active)
CCC(C)C(=O)Nc1ccc(Cl)c2cccnc12 (centres undefined)	-29.8% (inactive)
CCc1ccc(C(=O)Nc2ccc(Br)cc2)s1	73.9% (active)
